# The entries come from a sample that favours hits as a whole.
# CBX7 AlphaScr: inhibitors of human CBX7 binding to H3K27me3 peptide | O95931 | AlphaScreen His6-CBX7 / biotin-H3K27me3 peptide binding; stronger effect = lower value | normalised signal (fraction of DMSO) (no concentration beside the values) | hit rate 1.1% among 66,000 | AID 1224903; in the data active = normalised signal below about 0.5
# Target sequence (O95931 whole entry, looked up): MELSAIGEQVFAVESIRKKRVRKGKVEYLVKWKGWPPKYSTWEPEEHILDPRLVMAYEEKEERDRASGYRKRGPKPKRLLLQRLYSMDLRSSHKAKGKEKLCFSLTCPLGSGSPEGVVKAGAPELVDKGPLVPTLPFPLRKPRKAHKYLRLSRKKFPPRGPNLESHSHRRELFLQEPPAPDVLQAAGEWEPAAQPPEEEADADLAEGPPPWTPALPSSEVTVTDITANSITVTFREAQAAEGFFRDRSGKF
# Starred values were filed as active, the others as inactive.
SMILES,CBX7 AlphaScr
CCN(CCCNC(=O)CCc1nc(-c2ccc(OC)cc2)no1)c1cccc(C)c1,0.42*
Oc1ccc(-c2nc(-c3ccccc3)c(-c3ccc(Br)cc3)[nH]2)cc1,0.46*
COc1ccc2nc(NC(=O)c3ccc(OC(C)=O)cc3)sc2c1,1.1
CCc1ccccc1NC(=O)c1cccc2c1C(=O)N(c1ccc(OC)cc1)C2,0.14*
Cc1cc(C)n(Cc2ccc(F)cc2)c(=O)c1C#N,1.1
COc1ccc(Nc2nc(N3CCNCC3)nc3ccccc23)cc1,1.2
Cc1cccc2nc(-c3ccccn3)c(Nc3ccc(F)cc3)n12,0.059*
CCCCNC(=O)C1CC(=O)N(CCc2ccccc2)C1 (centres undefined),1
COc1ccc(OC)c(CNc2sc3c(c2C(=O)Nc2cc(OC)ccc2OC)CCCC3)c1,0.58
Cc1cccc(CCNC(=O)CC2Sc3ccccc3NC2=O)c1 (centres undefined),0.98
COc1ccccc1-n1cnc2cc(NCc3ccc(C(C)C)cc3)ccc21,0.2*
Cc1ccccc1NCc1nc2ccccc2n1Cc1ccccc1,0.42*
Cc1nc2c(C(=O)NC3CC3)c[nH]n2c(=O)c1Cc1ccccc1F,1
COC(=O)CNc1c(-c2ccccn2)nc2cnccn12,0.98
Cc1oc(-c2cccc(Cl)c2)nc1CN1CCCC(C(=O)NC2CC2)C1 (centres undefined),1
Cn1nc(-c2ccc(OCC(=O)NC3CCCCC3)cc2)c2ccccc2c1=O,1
COC(CNC(=O)CN1CCN(Cc2ccc(F)cc2)C1=O)OC,0.96
CCc1ccc(CN2C(=O)CCC2(C)C(=O)NC2CCCCCC2)cc1 (centres undefined),1
Cc1ccc(C(=O)CSc2n[nH]c(-c3ccncc3)n2)cc1,0.71
Cc1ccc(-c2nc(-c3c[nH]c4ccccc34)[nH]c2-c2ccc(C)cc2)cc1,0.37*
COc1ccc(NC(=O)c2c(NCc3cccs3)sc3c2CCC3)cc1,0.57
Cc1cccc(NC(=O)CNC(=O)Cn2ccc3ccccc3c2=O)n1,1
CCOc1ccc(CN2C(=O)c3ccccc3C2C(=O)NC2CCCCCC2)cc1 (centres undefined),1.2
Cc1ccn2c(Nc3ccc4c(c3)OCCO4)c(-c3cccs3)nc2c1,0.8
COc1ccc(-c2cc(C(=O)Nc3c(C)nn(Cc4ccccc4)c3C)no2)cc1OC,0.77
SMILES,CBX7 AlphaScr
CC(C)c1ccc2oc(-c3ccc(NC(=O)COc4ccccc4)cc3)nc2c1,0.98
COc1ccc(-c2cc(-c3c(O)c(OC)c4occc4c3OC)[nH]n2)cc1OC,0.45*
Clc1ccc(-c2csc(Nc3ccc(Br)cc3)n2)cc1,0.7
COc1ccc(CCNc2oc(COc3ccc(F)cc3)nc2C#N)cc1OC,0.55
COc1ccc(-c2noc(-c3ccccc3C)n2)cc1OC,1.2
COc1ccc2c(c1)nc(C)n2Cc1ccccc1,0.97
COc1ccc(-c2[nH]c(-c3cc(OC)c4c(c3)OCO4)nc2-c2ccccc2)cc1,0.68
CCCN1CCCc2cc(CN(CCCN3CCOCC3)C(=O)Nc3ccccc3)ccc21,0.8
NC(=O)c1nnn(-c2nonc2N)c1CSc1nc2ccccc2o1,0.73
CCCCN1C(=O)C(O)(CC(=O)c2ccc(C(C)C)cc2)c2cc(Br)ccc21 (centres undefined),0.66
COc1ccc(-c2cc(C(F)(F)F)n3ncc(C(=O)NCc4cccnc4)c3n2)cc1OC,1.1
CC(=O)Nc1ccc2nc(NC(=O)c3ccc(Br)cc3)sc2c1,0.91
CC(C)OCc1ccc(O)c2ncccc12,0.0041*
CCn1cnc2cc(NCc3ccccc3OC)ccc21,0.96
COc1ccc(NC(=O)c2cnn3c2NC(c2ccc(OC)c(OC)c2)CC3C(F)(F)F)cc1 (centres undefined),1
COC(=O)c1c[nH]n2c(NC3CCC(C)CC3)c(-c3ccc(Cl)cc3)nc12 (centres undefined),0.33*
COc1cccc(NC2c3ccccc3C(=O)N2Cc2ccccc2)c1 (centres undefined),0.91
CCOc1ccccc1N(C)C(=O)Cn1ncc2c1-c1cc(C)ccc1OC2,1
CC(C)CNC(=O)C1CC(=O)N(c2ccc(O)cc2)C1 (centres undefined),1
Cc1ccc2c(c1)NC(=O)C(CC(=O)NCCc1ccccc1)O2 (centres undefined),1.1
CCOc1ccc2nc(N3CCCC(C(=O)Nc4ccc(Cc5ccncc5)cc4)C3)sc2c1 (centres undefined),0.78
Cc1cc(C)c(-c2csc(NC(=O)c3cccc(Oc4ccccc4)c3)n2)c(C)c1,1.1
O=C1c2[nH]nc(-c3ccccc3)c2C(c2cccc(F)c2)N1c1cccc(C(F)(F)F)c1 (centres undefined),0.95
Oc1ccc(Nc2nc(-c3ccc(Cl)cc3)cs2)cc1,0.44*
Cc1ccn2c(NC(=O)c3ccc(F)cc3)c(-c3ccc(F)cc3)nc2c1,1.1
SMILES,CBX7 AlphaScr
CCOC(=O)c1cnc2cc(C(F)(F)F)ccc2c1N1CCN(c2ccccc2OC)CC1,0.86
CCOC(=O)c1cnc2c(OC)cccc2c1NCc1ccccc1OC,0.99
OCCCNc1ncnc2c1c(-c1ccccc1)cn2-c1cccc(Cl)c1,0.91
O=C(O)c1cccc(Nc2nc(-c3ccncc3)cs2)c1,0.97
CCCOc1ccc(C(C)(O)CN2CCOCC2)cc1 (centres undefined),0.98
CCOc1ccc(S(=O)(=O)c2cn(Cc3ccccc3F)c3ccc(OC)cc3c2=O)cc1,0.92
COc1ccc(OC)c(-c2nc(-c3ccccc3)c(-c3ccccc3)[nH]2)c1,0.41*
O=C(O)c1ccc2c(c1)C(=O)N(c1ccccc1Cl)C2=O,1
CCOC(=O)c1cnc2ccc(OCC)cc2c1N1CCN(C)CC1,1.2
COc1ccc(OC)c(NC(=O)c2c(NCc3cccnc3)sc3c2CCC(C)C3)c1 (centres undefined),0.65
COc1ccc(C(=O)Nc2ccc(-c3cn4ccccc4n3)cc2)cc1,0.93
Cc1ccccc1CN1C(=O)C(O)(CC(=O)c2ccc(Cl)cc2)c2ccccc21 (centres undefined),0.87
Clc1ccc(-c2csc(Nc3ccc4c(c3)OCO4)n2)cc1,0.64
Cc1ccn2c(Nc3ccc(F)cc3)c(-c3ccccn3)nc2c1,0*
CCn1cnc2cc(NCc3cccc(OC)c3OC)ccc21,0.94
Cc1cccc(C)c1Nc1c(-c2ccccn2)nc2ccc(Cl)cn12,0.54
COc1ccc(-c2cn(-c3ccc(F)cc3)c(SCC(=O)Nc3cccc(Cl)c3)n2)cc1OC,0.6
O=C(CNC(=O)Cn1ccc2ccccc2c1=O)NCC1CCCO1 (centres undefined),1
COc1ccc(OCCCCCCc2c(C)n[nH]c2C)cc1,0.43*
COc1ccc(Cl)cc1NC(=O)c1c(NCc2cccs2)sc2c1CCCC2,0.82
CCCCn1cnc2cc(NCc3ccc(Br)cc3)ccc21,0.25*
Fc1ccccc1-c1nc(NCc2ccccc2Cl)c2ccccc2n1,1
O=C(NC1CC1)c1cc(-c2ccccn2)nc2ccc(S(=O)(=O)N3CCOCC3)cc12,1.1
CC(=O)Nc1ccc2c(c1)nc(C)n2Cc1ccccc1,1.2
CCOc1cccc2sc(NC(=O)c3ccc(S(=O)(=O)N4CCCc5ccccc54)cc3)nc12,1.2
O=C(c1ccc2c(c1)N(Cc1ccccc1Cl)C(=O)CS2)N1CCCC1,0.94
